Test [1] in a line: rapamycin-like changes in RPL19A-GFP expression – cell-based, S. cerevisiae, multiplex flow cytometry, primary screen (AID 1862; in the data active = percent of DMSO control GFP below about 86%;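 note: lower values mimic rapamycin by blocking the RPL19A rise seen in DMSO cells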). Particulars: S. cerevisiae RPL19A-GFP strain, flow cytometry fluorescence, 3 h; at 10 µM; stronger effect = lower value.
Test [2] in a line: TOR pathway GLN3 branch reporter MEP2-GFP changes – S. cerevisiae, multiplex flow cytometry, primary screen (AID 1867;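 active = GFP response, as percent of the DMSO control, above the screen-wide mean plus 3 SD, about 139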;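 note: median GFP channel fluorescence of barcode-gated MEP2-GFP cells measured by flow cytometry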). Particulars: S. cerevisiae MEP2-GFP strain, 3 h, at 10 µM, stronger effect = higher value. A general note: In flow cytometry, cells or beads pass a laser one at a time.
Test [3] is described as follows: TOR pathway RTG branch CIT2 reporter changes – S. cerevisiae, GFP fusion, multiplex flow cytometry, primary screen (AID 1870;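 active = percent response above a set limit, the screen-wide mean plus 3 SD, cut at about 130% in these data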;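 note: barcoded CIT2-GFP strain pooled with four other GFP strains with rapamycin as positive control; median GFP fluorescence per well over plate mean of DMSO wells so 100% = DMSO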). Particulars: S. cerevisiae CIT2-GFP expression, 3 h, at 10 µM, stronger effect = higher value.
Test [4] can be described thus: TOR pathway LAP4-GFP level changes – S. cerevisiae, multiplex flow cytometry, primary screen (AID 1873;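 active = GFP signal, as percent of the solvent control, above the screen mean plus 3 SD, about 149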). Particulars: S. cerevisiae LAP4-GFP expression, 3 h, at 10 µM, stronger effect = higher value.
Test [5] can be described thus: yeast AGP1-GFP level changes, GLN3 branch – cell-based, multiplex flow cytometry, S. cerevisiae, primary screen (AID 1887;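 active = GFP signal above the screen-wide mean plus 3 SD, that is over about 124.5% of the solvent control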;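 note: AGP1-GFP fusion strain of S. cerevisiae within a five-strain barcoded multiplex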). Particulars: 3 h, at 10 µM, stronger effect = higher value.
Test [6] can be described thus: reduced mouse 2C T cell binding to pMHC/ICAM-1 vesicles – MLPCN validation set, flow cytometry, LFA-1/ICAM-1 modulator project, pilot screen (AID 2523;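 active = response below a set limit, under 55% cells CD8-positive and vesicle-bound, and CD8 cells' 90th-percentile brightness under 279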;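 for vesicle binding response: mean PE anti-B7-1 fluorescence of CD8+ cells relative to row control; 100% = QL9-loaded vesicles with DMSO vehicle in the same plate row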). Particulars: 2C mouse CD8+ T cells, at 7 µM, stronger effect = lower value; double positive events: measured here: CD8+/vesicle+ event percentage.
Test [7] has as its target Integrin beta-1 (Homo sapiens) + Integrin alpha-4 (Homo sapiens) (UniProt P13612+P05556). The experiment in a line: alpha4beta1 integrin LIBS antibody binding reduction – U937 cells, HUTS-21 mAb, flow cytometry, validation set, VLA-4 allosteric modulator project, pilot screen (AID 2674;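 active = inhibition above 50%, about 3 SD of the validation set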;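 note: antibody binding induced by the VLA-4 ligand LDV present at three times its Kd; 0% = LDV ligand with antibody and no compound and 100% = antibody without LDV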). Particulars: HUTS-21 LIBS mAb binding, at 6.7 µM, stronger effect = higher value.
Test [8] can be described thus: calorie-restriction mimetic ROS inhibitors, yeast – validation compound set, pilot screen (AID 2706;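 active = superoxide response below 65% of plate, a cut near 3 SD across the whole screen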;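 note: yeast exposed to compound for one week at 30 degrees C before staining; 100% = mean of all compound wells on the same plate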). Particulars: S. cerevisiae aging, superoxide DHE fluorescence; at 10 µM; stronger effect = lower value.
The target in test [9] is Beta-adrenergic receptor kinase 1 (Homo sapiens) (UniProt P25098). The test is described as follows: GRK2 binders displacing RNA aptamer, biochemical, validation, human GRK2, bead flow cytometry (AID 488806;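 active = aptamer binding inhibition above 30%, about 3 SD of noise from non-fluorescent compounds; inactive = inhibition at or below 30%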). Particulars: bead-bound GRK2, FAM-aptamer displacement, at 10 µM, stronger effect = higher value.
For test [10], the target named is Beta-2 adrenergic receptor (Homo sapiens) (UniProt P07550). The experiment in a line: agonist-induced loss of surface beta2AR – cell-based, FAP fluorogen, flow cytometry, validation set, pilot screen (AID 504459;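 active = percent response above 42, roughly 3 SD of non-fluorescent test compounds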;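 note: agonist-driven loss of surface beta2AR via internalization measured by FAP dye flow cytometry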). Particulars: Am2.2-beta2AR cells, at 10 µM, stronger effect = higher value.
In test [11] the target is AP-2 complex subunit beta (Homo sapiens) (UniProt P63010). The test is described as follows: beta-arrestin/AP2 interaction blockers – biochemical, validation set, GST-AP2 beads, flow cytometry, pilot screen (AID 504541;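 active = inhibition above 54%, about 3 SD of non-fluorescent compounds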;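 note: AP2 carries R879A mutation and is captured from E. coli lysate; bead-bound FITC arrestin peptide fluorescence measuring arrestin peptide binding to AP2; 0% = DMSO wells and 100% = excess unlabeled arrestin peptide control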). Particulars: FITC arrestin peptide, at 10 µM, stronger effect = higher value.
Test [12] is described as follows: cytosolic pH regulators acting via V-ATPase – S. cerevisiae, pHLuorin, HTS validation (AID 504600; in the data active = response above about 15%;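 note: plate controls were DMSO for no effect and reference compound for full effect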). Particulars: V-ATPase proton transport, at 10 µM, stronger effect = higher value.
Test [13] deals with anti-desmoglein-3 scFv antibody binding to human DSG3. The test is described as follows: blockers of pathogenic pemphigus antibody–desmoglein-3 binding – biochemical, validation compound set, bead-based, flow cytometry, pilot screen (AID 588368;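 active = binding below the plate cutoff, the plate median minus 3 SD, with a reading above zero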;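 note: signal is the median channel fluorescence of bead-bound GFP antibody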). Particulars: Protein G beads, DSG3-Fc, scFv-GFP binding, at 10 µM, stronger effect = lower value.
For test [14], the system named is Botulinum neurotoxin type F light chain protease (Clostridium botulinum). The test is described as follows: Clostridium botulinum type F light chain protease inhibitors, microsphere substrate cleavage, validation (AID 588459). Particulars: multiplex microsphere protease substrate cleavage assay, flow cytometry; at 10 µM; stronger effect = higher value.
The target of test [15] is Botulinum neurotoxin type A (Clostridium botulinum) (UniProt P0DPI0). The experiment in a line: BoNT/A light chain protease inhibitors, biochemical, multiplex microsphere flow cytometry, validation set (AID 588460). Particulars: at 10 µM, stronger effect = higher value.
Test [16] deals with Lethal factor (Bacillus anthracis) (UniProt P15917). The test is described as follows: Bacillus anthracis lethal factor inhibition, microsphere flow cytometry protease assay, validation at 10 µM (AID 588461). Particulars: multiplex microsphere protease cleavage assay, stronger effect = higher value.
Test [17] in a line: Nile Red efflux blockade in pump-expressing yeast – validation compound set, multiplex, phenotypic, pilot screen (AID 588506;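 active = efflux inhibition above 0.42, the validation set average plus 4 SD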;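 note: Nile Red retained in cells so higher fluorescence means more efflux inhibition; 0 = negative control wells and 1 = enniatin B 25 µM full block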). Particulars: S. cerevisiae pump-expressing triplex, Nile Red efflux flow cytometry; at 10 µM; stronger effect = higher value.
For test [18], the target named is ATP-binding cassette sub-family B member 6 (Homo sapiens) (UniProt Q9NP58). The test is described as follows: blockers of ABCB6-driven porphyrin uptake – K562-ABCB6 cells, flow cytometry, validation set, pilot screen (AID 588550;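 active = inhibition above the screen-wide mean plus 3 SD, about 51%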;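 note: 0% = DMSO wells and 100% = benzethonium chloride 70 µM positive control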). Particulars: K562-ABCB6 porphyrin accumulation, 1 h, at 10 µM, stronger effect = higher value.
Test [19] can be described thus: AML differentiation inducers, ER-HoxA9 marrow cells – cell-based, GFP/MAC1 double positive, flow cytometry, validation set, primary screen (AID 588685;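 active = differentiation response of at least 50%, scaled between solvent and reference control, from cells with both markers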;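 note: compound exposure lasts four days before antibody staining and flow analysis; 0% = DMSO wells and 100% = 5 µM fulvestrant positive control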). Particulars: stronger effect = higher value.

Molecules are shown by their SMILES. Records with an inconclusive call do not appear. The source made the active and inactive calls. Unless noted, the rule behind the calls is not given here.

As to `CCCC[N+]1(C)[C@@H]2CC(OC(=O)[C@H](CO)c3ccccc3)C[C@H]1[C@@H]1O[C@@H]12` (stereo not given in full), in test [1], the percent of DMSO control GFP is 107% (inactive). The GFP response vs DMSO is 109% (inactive) in test [2] and 112% (inactive) in test [4]. Also, in test [3], the percent response of DMSO control is 106% (inactive). The GFP response, % of DMSO in [5] is 111% (inactive). This molecule displayed a double positive events in test [6] of 59.9%. Moreover, the vesicle binding response in test [6] was 150% (inactive). Moreover, the inhibition in test [7] is -15.8% (inactive); in [11], 0.96% (inactive); in [14], 1.1% (inactive); in [15] it was 0.2% (inactive); in [16], -5.3% (inactive); in [18] it was 28% (inactive). Further, in [8], the superoxide response (% of plate) was 97.4% (inactive). For the same molecule, in test [9], the aptamer binding inhibition was 4% (inactive). For the same molecule, the figures for the response in test [10] and in test [12] were -2.08% (inactive) and -3.56% (inactive), respectively. Besides, the binding (% of control) in test [13] is 96.4% (inactive). For the same molecule, the efflux inhibition (fraction of control) in [17] is 0.3 (inactive). The differentiation response in test [19] is 13% (inactive).

`CCOc1ccc(N2C(=O)NC(=O)/C(=C\c3cc(OC)c(OC)cc3[N+](=O)[O-])C2=O)cc1`: in test [1], the percent of DMSO control GFP was 102% (inactive). The GFP response vs DMSO in test [2] is 97.7% (inactive); in [4], 89.3% (inactive). Besides, in test [3], the percent response of DMSO control was 109% (inactive). Moreover, the GFP response, % of DMSO in [5] was 103% (inactive). In test [6], this molecule displayed a double positive events of 60.3%. The vesicle binding response in test [6] is 144% (inactive). The inhibition in [7] was -7.79% (inactive); in [11] it was 7.81% (inactive); in [14], -3.1% (inactive); in test [15] it was -0.2% (inactive); in test [16], 4.2% (inactive); in test [18] it was -11% (inactive). Moreover, the superoxide response (% of plate) in test [8] is 107% (inactive). Also, the aptamer binding inhibition in [9] is 0% (inactive). Also, the response is 7.81% (inactive) in test [10] and -4.04% (inactive) in test [12]. For the same molecule, in test [13], the binding (% of control) is 97.9% (inactive). For the same molecule, in test [17], the efflux inhibition (fraction of control) is -0.15 (inactive). Moreover, the differentiation response in [19] is 17.4% (inactive).

Turning to `OCc1cnc[nH]1`, in [1], the percent of DMSO control GFP is 103% (inactive). The GFP response vs DMSO in test [2] was 109% (inactive); in [4] it was 101% (inactive). The percent response of DMSO control in test [3] was 98.9% (inactive). Besides, in test [5], the GFP response, % of DMSO is 99.4% (inactive). In test [6], the double positive events was determined as 62.2%. Moreover, the vesicle binding response in test [6] is 4490% (inactive). Moreover, the inhibition was 11% (inactive) in test [7]; 3.29% (inactive) in test [11]; 0.1% (inactive) in test [14]; -0.3% (inactive) in [15]; 1.2% (inactive) in test [16]; -11% (inactive) in [18]. The superoxide response (% of plate) in test [8] is 104% (inactive). The aptamer binding inhibition in test [9] is 0% (inactive). Moreover, the response in [10] is -1.18% (inactive); in [12], 1.03% (inactive). In addition, in [13], the binding (% of control) is 97.4% (inactive). Besides, the efflux inhibition (fraction of control) in [17] was -0.01 (inactive). Moreover, the differentiation response in [19] was -10.5% (inactive).

With `Clc1ccc(COC(Cn2ccnc2)c2ccc(Cl)cc2Cl)cc1` (stereo not given), the percent of DMSO control GFP in [1] was 104% (inactive). Besides, the GFP response vs DMSO is 111% (inactive) in test [2] and 120% (inactive) in test [4]. In addition, the percent response of DMSO control in test [3] is 107% (inactive). In addition, the GFP response, % of DMSO in test [5] is 103% (inactive). Further, in [6], the double positive events was found to be 62.7%. In addition, in test [6], the vesicle binding response was 183% (inactive). Besides, the inhibition in [7] was -1.09% (inactive); in test [11], 16.5% (inactive); in test [14] it was -1.3% (inactive); in test [15] it was -0.4% (inactive); in [16], -7% (inactive); in test [18], -31% (inactive). The superoxide response (% of plate) in [8] was 121% (inactive). Also, the aptamer binding inhibition in [9] is 3% (inactive). Further, the response is 3.99% (inactive) in test [10] and 2.69% (inactive) in test [12]. The binding (% of control) in test [13] is 105% (inactive). For the same molecule, the efflux inhibition (fraction of control) in [17] was -0.28 (inactive). Moreover, in test [19], the differentiation response was 1.28% (inactive).

As usually defined, the inhibition is the drop in the measured response relative to a control, in per cent.

Source of the values: PubChem BioAssay.
